Laboratory results reported in PubChem BioAssay (NCATS).
“And” between values parts separate entries of the source, which are not always exact repeats. Equal values may be shown once. Results filed as inconclusive are left out. Where a call stands in place of a potency, no number is given. Values without a mark were called inactive. The source made the active and inactive calls. Calls come from the whole dose curve; as a rule, active = well fitted curve in the direction sought with a large enough effect; inconclusive = small, poorly fitted or top-dose-only effect, or another doubt; inactive = no such curve, though single readings can be large; an effect the other way counts as inactive or inconclusive.

What was measured:
[1] = target: Cytochrome P450 3A7 (Homo sapiens) (UniProt P24462); assay: Cytochrome P450 family 3 subfamily A member 7 (CYP3A7) small molecule antagonists: luciferase biochemical qHTS assay (AID 1963596); note: nearly all actives have a fitted effect of over 40% in size
Method in brief: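 Luminescence read-out (relative luminescence units) after 20 min with detection reagent, which stops the reaction. Enzyme, proluciferin substrate and compound preincubated 10 min, RT; NADPH regeneration system then started 1 h reaction. Ketoconazole as positive control.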

[2] = Viability qHTS for spleen associated tyrosine kinase inhibitor (SYKi) naive MV4-11 cells (AID 1963823); note: nearly all actives have a fitted effect of over 40% in size; note: potency is the fitted concentration of half-maximal effect
Method in brief: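 Luminescence from CellTiter-Glo, developed 10 min at room temperature, gave viability of MV4-11 cells never exposed to SYK inhibitor. Cells (500/well) had been incubated with compounds for 72 hr under standard culture conditions.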

[3] = Viability qHTS for spleen associated tyrosine kinase inhibitor (SYKi) drug resistant MV4-11 cells (AID 1963824); note: nearly all actives have a fitted effect of over 35% in size; note: potency is the fitted concentration of half-maximal effect
Method in brief: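 SYK-inhibitor-resistant MV4-11 AML cells were seeded at 500 per well onto compound and cultured 72 hours (37 °C, 5% CO2). CellTiter-Glo was then added, and after 10 min at room temperature, luminescence gave viability.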

[4] = Cellular viability qHTS for adrenocortical cancer (ACC) cell line SW-13 (AID 1963989); conditions: SW-13 ACC cells viability, CellTiter-Glo, 48 h; activity (max response): hits give low values; note: nearly all actives have a fitted effect of over 65% in size; note: potency is the fitted concentration of half-maximal effect;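 for activity (max response): cells grown in serum-free medium with ITS supplement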
Method in brief: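 Viability was read as CellTiter-Glo luminescence after 48 h compound treatment (up to 46 uM final) of SW-13 cells grown serum-free; titration curves were fit with a four-parameter logistic model to give IC50 and efficacy.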

[5] = Cellular viability qHTS for adrenocortical cancer (ACC) cell line NCI-H295R (AID 1963990); note: nearly all actives have a fitted effect of over 60% in size; note: potency is the fitted concentration of half-maximal effect
Method in brief: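 CellTiter-Glo ATP luminescence, read 48 h after compound addition, measured viability of NCI-H295R adrenocortical cells grown serum-free with ITS. Final concentrations spanned up to 46 uM. Data normalized to DMSO and doxorubicin, fitted for IC50 and maximal response.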

Sequence of Cytochrome P450 3A7 (Homo sapiens) (P24462 whole entry, looked up): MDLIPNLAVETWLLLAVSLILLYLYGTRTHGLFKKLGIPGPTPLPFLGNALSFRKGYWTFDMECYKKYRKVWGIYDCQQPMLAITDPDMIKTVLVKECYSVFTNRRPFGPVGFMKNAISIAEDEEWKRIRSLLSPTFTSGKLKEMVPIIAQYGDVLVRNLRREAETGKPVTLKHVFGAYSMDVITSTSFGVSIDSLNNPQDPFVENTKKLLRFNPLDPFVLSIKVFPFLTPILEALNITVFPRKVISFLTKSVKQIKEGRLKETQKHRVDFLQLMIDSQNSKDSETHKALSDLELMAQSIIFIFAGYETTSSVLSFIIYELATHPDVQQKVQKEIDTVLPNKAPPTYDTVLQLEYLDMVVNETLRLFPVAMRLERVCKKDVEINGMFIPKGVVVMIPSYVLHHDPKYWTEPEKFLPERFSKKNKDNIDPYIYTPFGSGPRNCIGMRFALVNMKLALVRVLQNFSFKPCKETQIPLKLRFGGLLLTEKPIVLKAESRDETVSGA

| SMILES | Potency [1] | Potency [2] | Potency [3] | activity (max response) [4] | Potency [5] | Potency [4] | activity change, negative = inhibition [1] | viability (% of control) [2] | viability, % of control [3] | activity change, negative = viability loss [5] |
| --- | --- | --- | --- | --- | --- | --- | --- | --- | --- | --- |
| CCCCCCCC/C=C\CCCCCCCCN | inactive | inactive | inactive | 7.78% | inactive |  |  |  |  |  |
| O=C1NC(=O)[C@@]2(CCOc3ccc(F)cc32)N1 | inactive | inactive | inactive | 3.16% | inactive |  |  |  |  |  |
| CO/N=C(/C(=O)N[C@@H]1C(=O)N2C(C(=O)[O-])=C(C[n+]3ccn4ncccc43)CS[C@H]12)c1nsc(N)n1 | inactive | inactive | inactive | -7.2% | inactive |  |  |  |  |  |
| CN1CCN(C(c2ccccc2)c2ccccc2)CC1 | inactive | inactive | inactive | -4.21% | inactive |  |  |  |  |  |
| NC[C@H]1O[C@H](O[C@H]2[C@H](O)[C@@H](O[C@H]3O[C@H](CO)[C@@H](O)[C@H](N)[C@H]3O)[C@H](N)C[C@@H]2N)[C@H](N)[C@@H](O)[C@@H]1O | inactive | inactive | inactive | -3.44% | inactive |  |  |  |  |  |
| O=C(O)Cc1cccc2ccccc12 | inactive | inactive | inactive | 3.96% and 12.8% | inactive |  |  |  |  |  |
| COc1cc2ncnc(Nc3ccc(F)c(Cl)c3)c2cc1NC(=O)/C=C/CN1CCCCC1 | inactive | 1.64 µM (active) | 1.64 µM (active) |  | 4.47 µM (active) | 0.708 µM (active) |  |  |  |  |
| CC1(C)OC(=O)NC1=O | inactive | inactive | inactive | 15.1% | inactive |  |  |  |  |  |
| CC(=O)NCc1c(I)c(NC(C)=O)c(I)c(C(=O)O)c1I | inactive | inactive | inactive | 13.2% | inactive |  |  |  |  |  |
| Nc1c[n+](N2CCOCC2)no1 | inactive | inactive | inactive | -4.73% | inactive |  |  |  |  |  |
| CCCCCCCCCCCCCCCCCC(=O)OCC(O)CO (stereo not given) | inactive | inactive | inactive | 5.37% | inactive |  |  |  |  |  |
| CC(C)(Oc1ccc(C2CC2(Cl)Cl)cc1)C(=O)O (stereo not given) | inactive | inactive | inactive | 13.8% and -14.2% | inactive |  |  |  |  |  |
| Cc1ncc(COP(=O)(O)O)c(C=O)c1O | inactive | inactive | inactive | 7.84% | inactive |  |  |  |  |  |
| CN(C)CCN(Cc1cccs1)c1ccccn1 | inactive | inactive | inactive | 15.3% | inactive |  |  |  |  |  |
| Cc1cccc(-c2nn3c(c2-c2ccnc4ccc(C(N)=O)cc24)CCC3)n1 | inactive | inactive | inactive | 14.6% | inactive |  |  |  |  |  |
| CCOC(=O)CN1CCCC1=O | inactive | inactive | inactive | 4.08% | inactive |  |  |  |  |  |
| N[C@@H](CCC(=O)N[C@@H](CS)C(=O)NCC(=O)O)C(=O)O | inactive | inactive | inactive | -1.28% | inactive |  |  |  |  |  |
| CC(N=C(NC#N)Nc1ccncc1)C(C)(C)C (stereo not given) | inactive | inactive | inactive | 1.19% | inactive |  |  |  |  |  |
| C[C@H]1COc2c(C3(N)CC3)c(F)cc3c(=O)c(C(=O)O)cn1c23 | inactive | inactive | inactive | -1.24% | inactive |  |  |  |  |  |
| O=C(NCCN1CCOCC1)c1ccc(Cl)cc1 | inactive | inactive | inactive | 1.07% | inactive |  |  |  |  |  |
| FC(F)(F)C(Cl)Br (stereo not given) | inactive | inactive | inactive | -8.02% | inactive |  |  |  |  |  |
| O[C@@H]1CO[C@H]2[C@@H]1OC[C@@H]2O | inactive | inactive | inactive | -0.327% | inactive |  |  |  |  |  |
| CCCN(CCC)C(=O)C(CCC(=O)O)NC(=O)c1ccccc1 (stereo not given) | inactive | inactive | inactive | 0.293% and -17.2% | inactive |  |  |  |  |  |
| CCC(=O)c1ccc(O)cc1 | inactive | inactive | 7.5 µM (active) | 5.38% | inactive |  |  |  |  |  |
| NCCCNCCSP(=O)(O)O |  |  |  | 1.65% |  |  | 11.1% [at 11.5 µM] | 79.8% [at 9.25 µM] | 105% [at 9.25 µM] | 0.548% [at 9.17 µM] |
| O=C(O)c1cc(-c2ccccc2)nc2ccccc12 | inactive | inactive | inactive | 10.7% | inactive |  |  |  |  |  |
| CC(=O)Nc1nnc(S(N)(=O)=O)s1 | inactive | inactive | inactive | 5.04% | inactive |  |  |  |  |  |
| OC1(c2ccc(Cl)cc2)CCNCC1 | inactive | inactive | inactive | 11.1% | inactive |  |  |  |  |  |
| CCCCCOC(=O)Nc1nc(=O)n([C@@H]2O[C@H](C)[C@@H](O)[C@H]2O)cc1F | inactive | inactive | inactive | 14.3% and 14.2% | inactive |  |  |  |  |  |
